Only a selection was taken, and hits are over-represented in it overall.
IDE exosite FP: exo-site inhibitors of human insulin-degrading enzyme; purified IDE, FL-6b probe fluorescence polarization; hits give low values; z-score at 20 µM; 17,000 compounds, 6.3% hits;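 active = z-score of -3 or lower, meaning strong loss of probe binding signal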;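 note: His-tagged human IDE residues 42-1019 made in E. coli with 30 nM FL-6b probe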
Target sequence (P14735 42-1019 limits assumed): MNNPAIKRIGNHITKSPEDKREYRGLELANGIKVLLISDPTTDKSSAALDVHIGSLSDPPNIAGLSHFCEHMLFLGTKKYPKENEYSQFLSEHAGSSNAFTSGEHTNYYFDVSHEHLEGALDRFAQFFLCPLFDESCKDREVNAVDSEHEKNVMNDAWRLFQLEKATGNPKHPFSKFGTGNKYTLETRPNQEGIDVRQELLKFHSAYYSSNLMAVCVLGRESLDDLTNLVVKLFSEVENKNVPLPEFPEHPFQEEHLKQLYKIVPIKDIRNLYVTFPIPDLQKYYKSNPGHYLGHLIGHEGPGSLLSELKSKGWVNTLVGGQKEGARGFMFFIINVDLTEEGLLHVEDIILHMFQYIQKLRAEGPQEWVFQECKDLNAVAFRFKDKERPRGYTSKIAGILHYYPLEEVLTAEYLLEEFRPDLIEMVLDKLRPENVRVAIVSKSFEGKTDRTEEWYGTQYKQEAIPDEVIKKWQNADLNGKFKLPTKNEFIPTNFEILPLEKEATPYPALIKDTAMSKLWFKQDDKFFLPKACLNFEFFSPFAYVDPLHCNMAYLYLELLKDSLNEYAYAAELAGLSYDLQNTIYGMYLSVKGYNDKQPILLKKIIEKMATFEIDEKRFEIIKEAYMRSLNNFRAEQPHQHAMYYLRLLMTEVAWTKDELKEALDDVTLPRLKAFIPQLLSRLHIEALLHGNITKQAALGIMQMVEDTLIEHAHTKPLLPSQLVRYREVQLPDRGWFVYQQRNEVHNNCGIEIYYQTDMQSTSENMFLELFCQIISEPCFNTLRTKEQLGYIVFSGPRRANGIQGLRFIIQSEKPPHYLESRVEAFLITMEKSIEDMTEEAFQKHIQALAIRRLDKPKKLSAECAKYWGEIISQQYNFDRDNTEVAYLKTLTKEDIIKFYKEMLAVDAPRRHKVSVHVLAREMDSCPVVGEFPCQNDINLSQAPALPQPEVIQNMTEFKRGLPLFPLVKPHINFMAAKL
Hits are given with their value; i = inactive.

SMILES	IDE exosite FP
COCC#Cc1ccc([C@H]2[C@@H](CO)N3CCCCN(Cc4cncnc4)C[C@H]23)cc1	i
O=C(C[C@@H]1CC[C@H]2[C@@H](COC[C@H](O)CN2Cc2nccs2)O1)N1CCC(Cc2ccccc2)CC1	i
Fc1ccc(F)c(CN2[C@@H]3CNC[C@H]2C3c2ccc(-c3ccncc3)cc2)c1 (stereo partly drawn)	i
Cc1ccccc1S(=O)(=O)N1CCCCN2[C@@H](CO)[C@@H](c3ccc(-c4cncnc4)cc3)[C@@H]2C1	-4.33
C[C@@H](NC(=O)C[C@H]1C=C[C@@H](NS(=O)(=O)c2cccc(F)c2)[C@@H](CO)O1)c1ccccc1	i
CCC(=O)N1C[C@@H](C)[C@@H](OC)CN(C)C(=O)c2ccc(NC(=O)CC(F)(F)F)cc2OC[C@@H]1C	i
COc1cccc(-c2ccc(C3[C@@H]4CN(C(=O)Nc5ccccc5F)C[C@H]3N4)cc2)c1 (stereo partly drawn)	i
CN(C)CC(=O)N1[C@@H](C#N)[C@@H](c2ccc(-c3ccc(C(=O)N(C)C)cc3)cc2)[C@@H]1CO	i
COc1ccc(S(=O)(=O)Nc2ccc3c(c2)C(=O)N([C@@H](C)CO)C[C@H](C)[C@@H](CN(C)C(=O)Nc2c(C)noc2C)OCCCC[C@@H](C)O3)cc1	i
CCCC#Cc1ccc([C@@H]2[C@@H](CO)N3C(=O)CN(C(=O)CN4CCOCC4)C[C@H]23)cc1	i
O=C(CC1CC1)N1CC(=O)N2[C@@H](CO)[C@H](c3ccc(C#Cc4cccc(F)c4)cc3)[C@@H]2C1	i
Cc1cccc(-c2ccc([C@H]3[C@H](CO)N4CCCCN(C(=O)c5ccncc5)C[C@@H]34)cc2)c1	i
N#C[C@H]1N[C@H](CO)[C@H]1c1ccc(C2=CCCC2)cc1	i
CCS(=O)(=O)Nc1ccc2c(c1)C(=O)N(C)[C@@H]1CC[C@H](CC(=O)NCc3ccccc3F)O[C@@H]1CO2	i
O=C(c1ccc(F)cc1)N1CC(=O)N2[C@@H](CO)[C@H](c3ccc(-c4ccccc4F)cc3)[C@@H]2C1	i
O=C(NC1CCCC1)N1CCCCN2[C@H](CO)[C@H](c3ccc(-c4ccncc4)cc3)[C@H]2C1	i
Cc1ccccc1S(=O)(=O)N1CC(=O)N2[C@H](CO)[C@@H](c3ccc(C#CC4CC4)cc3)[C@H]2C1	i
CCCNC(=O)N1[C@H](CO)[C@H](c2ccc(C3=CCCC3)cc2)[C@H]1CNC(=O)CC	i
CN(C)C(=O)c1cccc(-c2ccc([C@@H]3[C@H]4CN(CCC(F)(F)F)CCCCN4[C@H]3CO)cc2)c1	i
O=C(c1ccncc1)N1CC(=O)N2[C@@H](CO)[C@@H](c3ccc(-c4ccccc4F)cc3)[C@@H]2C1	i
CN1C(=O)c2cc(NS(C)(=O)=O)ccc2OC[C@H]2O[C@H](CC(=O)N3CCOCC3)CC[C@H]21	i
CCCNC(=O)N1CC(=O)N2[C@H](CO)[C@H](c3ccc(C#Cc4ccccc4)cc3)[C@@H]2C1	-9.6
CS(=O)(=O)N1[C@H](C#N)[C@H](c2ccc(C#CC3CCCCC3)cc2)[C@@H]1CO	i
COCC(=O)N1[C@@H](C#N)[C@H](c2ccc(C#Cc3ccccc3F)cc2)[C@@H]1CO	-4.3
COc1ccc2c3c(n(C)c2c1)[C@H](CO)N(Cc1cccnc1)CC31CCN(C(=O)NC(C)C)CC1	-3.01
SMILES	IDE exosite FP
COc1ccccc1C#Cc1ccc([C@H]2[C@H]3CN(C(=O)C4CCC4)CCCCN3[C@H]2CO)cc1	-18
CN(C)C(=O)c1cc2c(c(-c3cccc(/C=C/c4ccccc4)c3)n1)[C@H](CCO)N([S@@](=O)C(C)(C)C)C2	i
COc1ccc(C(=O)N2C[C@H]3[C@@H](c4ccccc42)[C@H](CO)N3Cc2ccccc2Cl)cc1	i
O=C(c1cccc(F)c1)N1CCCCN2[C@H](C1)[C@@H](c1ccc(-c3cccnc3)cc1)[C@@H]2CO	i
C/C=C/c1ccccc1[C@H]1[C@@H](C#N)N(C(=O)CN2CCOCC2)[C@@H]1CO	i
CCCNC(=O)N1CC(=O)N2[C@H](CO)[C@@H](c3ccc(C#Cc4cccc(F)c4)cc3)[C@@H]2C1	-6.4
CCCC#Cc1ccc([C@@H]2[C@H]3CN(C(=O)NCCC)CC(=O)N3[C@H]2CO)cc1	i
COc1ccccc1NC(=O)N1CC(=O)N2[C@H](C1)[C@H](c1ccc(C#CC(C)C)cc1)[C@@H]2CO	i
COc1ccc(C#Cc2ccc([C@@H]3[C@@H](CO)N4C(=O)CN(C(=O)NC(C)C)C[C@H]34)cc2)cc1	i
COc1ccc(NC(=O)N2CC(=O)N3[C@H](C2)[C@H](c2ccc(-c4ccccc4)cc2)[C@@H]3CO)cc1	i
C[C@@H]1CN([C@@H](C)CO)C(=O)c2c(c3ccccc3n2C)-c2ccccc2CO[C@H]1CN(C)C(=O)[C@H]1CCCN1C	i
CCCNC(=O)N1[C@H](C#N)[C@H](c2ccc(-c3ccccc3F)cc2)[C@H]1CO	i
O=S(=O)(NC[C@H]1N[C@H](CO)[C@H]1c1ccccc1)c1ccccc1	i
N#C[C@@H]1N[C@H](CO)[C@H]1c1ccc(-c2ccccc2F)cc1	i
CN1C(=O)c2cc(NS(C)(=O)=O)ccc2OC[C@@H]2O[C@@H](CC(=O)N3CCOCC3)CC[C@@H]21	-5.06
Cc1noc(C)c1NC(=O)N1C[C@@H](O)COC[C@H]2O[C@@H](CC(=O)NCC3CC3)CC[C@@H]21	i
O=C(c1ccc(F)cc1)N1CC(=O)N2[C@H](C1)[C@H](c1ccc(-c3ccccc3F)cc1)[C@@H]2CO	i
CC(C)NC(=O)N1[C@@H](CO)[C@@H](c2ccccc2)C12CN(Cc1cc(F)cc(F)c1)C2	i
CCC(=O)N1CC(=O)N2[C@H](CO)[C@H](c3ccc(-c4ccccc4C)cc3)[C@@H]2C1	-8
N#C[C@@H]1[C@H](c2ccc(C#Cc3cccc(F)c3)cc2)[C@H](CO)N1C(=O)C1CCOCC1	i
CCS(=O)(=O)Nc1ccc2c(c1)C(=O)N(C)[C@H]1CC[C@@H](CC(=O)NCc3ccccc3F)O[C@@H]1CO2	i
CC(C)C#Cc1ccc([C@H]2[C@@H](CO)N3C(=O)CN(C(=O)Cc4ccccc4)C[C@@H]23)cc1	i
COc1ccc(C#Cc2ccc([C@H]3[C@@H](CO)N4CCCCN(C(=O)Nc5ccccc5)C[C@@H]34)cc2)cc1	i
COc1ccc2c3c(n(C)c2c1)[C@@H](CO)N(Cc1cccnc1)CC31CCN(C(=O)NC(C)C)CC1	-5.88
N#C[C@H]1[C@H](c2ccccc2C2=CCCCC2)[C@H](CO)N1S(=O)(=O)c1ccccc1	i
SMILES	IDE exosite FP
O=C(Cc1ccncc1)N1CC[C@@H]2[C@H](CO)Nc3ccc(-c4ccccc4F)cc3[C@@H]21	i
COCC(=O)N1CC(=O)N2[C@H](CO)[C@@H](c3ccc(-c4ccccc4C)cc3)[C@H]2C1	i
O=C(C[C@@H]1C[C@H]2c3cc(NC(=O)c4cccnc4)ccc3O[C@H]2[C@H](CO)O1)NCc1cc(F)ccc1F	i
COCC(=O)N1CC(=O)N2[C@H](CO)[C@H](c3ccc(C#Cc4cccc(OC)c4)cc3)[C@H]2C1	-6.59
O=C(c1ccccc1F)N1CC(=O)N2[C@@H](CO)[C@H](c3ccc(-c4ccc(F)cc4)cc3)[C@@H]2C1	i
C[C@@H]1CN([C@@H](C)CO)C(=O)Cc2cc(NC(=O)C3CC3)ccc2O[C@@H]1CN(C)S(=O)(=O)c1cn(C)cn1	i
O=C(CC1CC1)N1CC(=O)N2[C@H](CO)[C@@H](c3ccc(C#Cc4ccccc4)cc3)[C@H]2C1	-6.4
CCCC#Cc1ccc([C@H]2[C@@H](CO)N3C(=O)CN(S(=O)(=O)c4ccccc4C)C[C@H]23)cc1	i

Screening results (PubChem)
